Bioassay records as filed in PubChem.
Lassa entry inh: inhibitors of Lassa virus binding or cell entry; Lassa virus pseudotype entry inhibition, cell reporter; Potency, µM (highest dose often 37.9 µM), for inactives: at the top dose activity change, negative = inhibition, usual class: inhibitors; actives 1.2% (n = 300,000); AID 540256; calls by dose curve; tested in HEK293 cells; further: potency means the concentration at half of the fitted maximal effect; nearly all actives have a fitted effect of over 50% in size
VACV Venus inh: vaccinia inhibition (Venus reporter); actives 0.46% (n = 330,000); AID 720580; Potency, µM (titrated, usually from 36.5 µM), without a hit: top-dose activity change, negative = inhibition, most hits filed as inhibitors; Vaccinia virus Venus reporter expression, fluorescence; calls by dose curve; tested in A549 cells; further: potency means the concentration at half of the fitted maximal effect; nearly all actives have a fitted effect of over 30% in size
HCMV antiviral: blocks human cytomegalovirus replication. AID 1259415. activity change, negative = inhibition, % at 57.5 µM. actives 4.5% (n = 410,000). HFF cells, HCMV-luciferase reporter, 72 h; hits give low values; in the data active means activity change below about -60%; inconclusive means no clear call, values can overlap the other calls; inactive means above about -39%
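Two compound doses tested in HFFs infected with HCMV-luciferase, MOI 1 PFU/cell, 72 h at 37C. Lysate luminescence read with OneGlo; data normalized against buffer-only and 10uM Salinomycin inhibitor controls.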
FMDV inh: blocks foot and mouth disease virus; Potency, µM (titrated, usually from 57.9 µM), inactives show at the highest dose activity change, negative = inhibition, hits mostly inhibitors; actives 1.2% (n = 410,000); AID 1159524; FMDV antiviral cell-based qHTS; calls by dose curve; tested in HEK293T cells; further: read-out not given here; potency means the concentration at half of the fitted maximal effect; nearly all actives have a fitted effect of over 45% in size
Vaccinia mCherry: vaccinia inhibition (mCherry reporter); Vaccinia virus mCherry reporter infection, fluorescence; Potency, µM (titrated, usually from 36.5 µM), without a hit: top-dose activity change, negative = inhibition, usual class: inhibitors; actives 0.63% (n = 310,000); AID 720579; calls by dose curve; tested in A549 cells; further: potency means the concentration at half of the fitted maximal effect; nearly all actives have a fitted effect of over 35% in size
Marburg entry inh: blocks Marburg virus binding to or entry into cells; Marburg virus pseudotyped entry inhibition, cell reporter; Potency, µM (top dose mostly 37.8 µM), without a hit: at the highest dose activity change, negative = inhibition, most hits filed as inhibitors; actives 1.8% (n = 300,000); AID 540276; calls by dose curve; tested in HEK293 cells; further: potency means the concentration at half of the fitted maximal effect
* = called active by the depositor; i = inactive; u = inconclusive; x = no result given; [ ] = another dose, or the depositor's remark. Compounds with a hit are over-represented: about 6.5% of the library has one in this group of screens. On the % scale 0 is the no-effect control and ±100 the full control effect.

SMILES	Lassa entry inh	VACV Venus inh	HCMV antiviral	FMDV inh	Vaccinia mCherry	Marburg entry inh
Nc1ccc2cc3[nH]c4cc(N)ccc4c3nc2c1	u	-25%	-98*	-19%	u	u
COc1ccc(-c2cc3nc(NCc4ccc(N(C)C)cc4)n(C)c(=O)c3s2)cc1OC	x	u	u	28µM*	i	x
Cc1cc(C)cc(NC(=O)C(=O)NCC(c2cccnc2)N2CCc3ccccc3C2)c1 (configuration not stated)	3%[46.1 µM]	-19%	-6	u	-17%	x
Cn1c(/C=C/c2ccc(Br)cc2)c([N+](=O)[O-])c(=O)n(C)c1=O	u	u	-100*	16µM*	13µM*	u
COc1ccccc1-c1cc(C(F)(F)F)nc(S(=O)(=O)CCCC(=O)NCc2ccc(F)cc2)n1	u	-16%	-99*	14µM*	u	u
C[C@H]1CN([C@@H](C)CO)C(=O)c2cccc(NC(=O)Nc3ccc(C(F)(F)F)cc3)c2O[C@@H]1CN(C)Cc1ccc(Cl)c(Cl)c1	x	u	-26	u	u	x
Cc1ccc(C)c(N(CC(=O)NC2CCCC2)C(=O)c2oc(C(C)(C)C)cc2C)c1	u	-15%	-67*	x	-9%	u
CCOC(=O)N1CCc2c(sc(NCc3cccs3)c2C(=O)Nc2cc(OC)ccc2OC)C1	-6%[46.1 µM]	-15%	-14	29%	-2%	x
COc1ccc(-c2ccc(/C=C3/C(=N)N4C(C)=CSC4=NC3=O)o2)c([N+](=O)[O-])c1	0%	54%	9	40µM*	-10%	-3%
CN(C(=S)NC(=O)/C=C/c1ccc(F)cc1)C1CCCCC1	-1%	-12%	-76*	7%	i	1%
Cc1ccc(C(=O)CSc2nc3cc(S(=O)(=O)N4CCOCC4)ccc3o2)cc1	-19%	-12%	-18	-15%	-16%	-17%
C/C(=N/NC(=O)c1ccc(C)s1)c1cccc(NC(=O)COc2ccc(Cl)cc2Cl)c1	-25%	3%	-35	15%	x	u
O=C(NCc1ccc(F)cc1F)Nc1cnccc1C(F)(F)F	x	x	-68*	-12%	x	x
Cc1cc(-n2c(C)nc3ccccc3c2=O)ccc1NC(=O)c1ccc(C)c([N+](=O)[O-])c1	-2%[46.1 µM]	-17%	u	0%	-6%	x
COc1ccc2c(c1)-c1nc(-n3ncc(C(=O)NCc4cccnc4)c3C3CC3)ncc1CC2	x	-18%	x	u	u	x
COc1ccc(-n2nc3c(N4CCC(C(=O)NCCc5ccccc5)CC4)nnc(C)c3c2C)cc1	-5%[46.1 µM]	u	2	-23%	u	x
O=C(N[C@@H]1c2ccccc2C2(CCN(C(=O)c3ccc4c(c3)OCCO4)CC2)[C@H]1O)c1cccnc1	x	6%	x	-1%	-2%	x
CCCCn1c(N)c(S(=O)(=O)c2ccc(C)cc2)c2nc3ccccc3nc21	u	-29%	x	21%	-15%	10µM*
CCCOc1ccc2cc(-c3ccccn3)c(=O)oc2c1	2.8µM*	-18%	-77*	10µM*	i	1.8µM*
Cc1cc(C(=O)CSc2nnc(Nc3ccccc3F)s2)c(C)n1CC1CCCO1 (configuration not stated)	-6%	-15%	-11	u	i	-19%
COc1ccc(OC)c(/C=N/NC(=O)c2cc3c(OC)cc(OC)cc3[nH]2)c1	u	u	35	u	u	u
Clc1cccc(-c2ccc(-c3nc4ccccn4c3NCc3ccccc3)cc2)c1	x	u	-80*	-21%	u	x
COCCNC(=O)c1cc(-c2ccc(-c3ccccc3)cc2)nc2ccccc12	u	-19%	-77*	14%	u	u
O=c1c([N+](=O)[O-])c(N2CCOCC2)c2ccccc2n1Cc1ccccc1	u	-13%	-67*	u	-22%	-2%[46.1 µM]
COc1ccc(C(C(=O)NC2CCCC2)N(C(=O)c2ccoc2C)c2ccc(C)cc2)cc1 (configuration not stated)	u	-15%	u	-7%	-9%	-25%
O=C(CCn1c(=O)[nH]c2ccsc2c1=O)N1CCN(c2cccc(Cl)c2)CC1	8%	x	7	u	x	u
Cc1ccc(CN2C(=O)COCc3cc(-c4cccc(CO)c4)ccc32)cc1	x	x	-10	x	x	x
COc1ccccc1NC(=O)C1=C(C)Nc2nnnn2C1c1ccc(C(F)(F)F)cc1 (configuration not stated)	16%[46.1 µM]	2%	-3	-1%	-3%	-16%[46.1 µM]
